Screens: PubChem BioAssay, The Scripps Research Institute Molecular Screening Center
hgDAF-12 ag – agonists of H. glycines DAF-12 nuclear receptor. hit rate 1.8% among 370,000. activation, % at 6.8 µM. AID 687014. HEK293 GAL4-hgDAF12 UAS-luciferase reporter, agonist luminescence; normalized to butyrate control;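 active = activation above a cutoff set at the mean of all screened compounds plus 3 SD, cut at about 10% in these data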
DAX1 inh-1 – inhibits human nuclear receptor DAX1; HEK293 Gal4-DAX1 luciferase reporter, luminescence; P51843; AID 504766; inhibition, % at 6.75 µM; hit rate 0.99% among 340,000;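 active = inhibition above the mean over all tested compounds plus 3 SD, cut at about 4.2% in these data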;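 also: inhibition shows as a rise in luminescence from relieved DAX1 repression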
Target sequence (P51843 207-470 limits assumed): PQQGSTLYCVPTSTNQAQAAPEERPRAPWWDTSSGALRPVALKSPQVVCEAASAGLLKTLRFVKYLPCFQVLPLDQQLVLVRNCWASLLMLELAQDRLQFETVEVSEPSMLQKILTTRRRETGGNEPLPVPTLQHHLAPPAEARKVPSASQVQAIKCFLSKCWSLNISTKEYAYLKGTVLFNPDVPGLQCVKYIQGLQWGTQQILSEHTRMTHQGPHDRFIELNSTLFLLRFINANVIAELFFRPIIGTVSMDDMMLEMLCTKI
hcDAF-12 act – activators of H. contortus DAF-12 nuclear receptor | HEK293 hcDAF-12 lit1-tk-luc reporter, luminescence; 0% DMSO, 100% Δ7-dafachronic acid | activation, % at 6.8 µM | AID 652067 | hit rate 1.4% among 370,000;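 active = activation above the mean of all tested compounds plus 3 SD, cut at about 5.5% in these data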
DAX1 inh-2 – inhibitors of DAX1 repression of SF-1 activated StAR promoter; inhibition, % at 6.8 µM; HEK293T StAR-luciferase reporter, SF-1/DAX-1 repression relief; hit rate 1.1% among 370,000;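 active = inhibition above the mean over all tested compounds plus 3 SD, cut at about 3.6% in these data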;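 also: higher inhibition means more luminescence from relief of DAX-1 repression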
SMARCA2 activ – SMARCA2 function activation, primary screen; MG213 cells, MMTV-luciferase reporter, dexamethasone, overnight; activation, % at 9.1 µM; hit rate 1% among 370,000; AID 652017; in the data active = activation above about 7.8%
ssDAF12 agonist – S. stercoralis DAF-12 activation, primary screen; AID 652126; HEK293 ssDAF-12/GRIP1 lit1-tk-luc reporter, luminescence; % of 3 µM dafachronic acid response; activation, % at 6.8 µM; hit rate 1% among 370,000;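 active = activation above the mean over all tested compounds plus 3 SD, cut at about 0.9% in these data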
Of the large screens only hits and unclear results are named; the others gave an inactive call. Compounds with a hit are over-represented: about 4.8% of the library has one in this group of screens.

O=C(O)c1ccc(/C=N/Nc2ccc(C(F)(F)F)cn2)cc1	hgDAF-12 ag 19, hcDAF-12 act 6.0, DAX1 inh-2 4.2, ssDAF12 agonist 3.4
O=C(Nc1ccc(N2CCOCC2)c(Cl)c1)c1ccccc1F	DAX1 inh-2 3.7
CCOc1ncccc1C(=O)OCC(=O)Nc1c(C)cc(C)cc1C	none
Cc1ccc(N(CC(=O)NCC2CCCO2)C(=O)Cn2nnc(-c3cccs3)n2)cc1 (stereo not given)	hgDAF-12 ag 12, hcDAF-12 act 5.6, ssDAF12 agonist 1.1
Cc1nc2c(nnn2Cc2ccccc2)c(=O)[nH]1	none
Cc1nn(-c2nc(-c3ccco3)cc(C(F)(F)F)n2)c(C)c1Br	DAX1 inh-1 4.7
OC(c1ccccc1)c1nc(-c2ccc3c(c2)OCO3)cs1 (stereo not given)	hgDAF-12 ag 13 (no result: DAX1 inh-1)
Cc1cc(C)nc(SC(C(=O)O)c2ccccc2)n1 (stereo not given)	none
Oc1csc(Cc2nc(-c3ccc4ccccc4c3)cs2)n1	hcDAF-12 act 6.3, ssDAF12 agonist 1.1
COc1cc(O)c(C(CCN2CCCC2)c2ccc3c(c2)OCO3)c(OC)c1 (stereo not given)	none
CSc1ncc(CN2CCc3c([nH]c4ccccc34)C2C(C)(C)C)cn1 (stereo not given)	none
CN(c1cccc(Cl)c1)S(=O)(=O)c1cccc(C(=O)Nc2nc3ccccc3[nH]2)c1	none
Cc1ccc(C2CC(c3ccccc3OC(F)F)Nc3ncnn32)cc1 (stereo not given)	DAX1 inh-1 5.3
CCOC(=O)c1c(N)n[nH]c1-c1ccc(OC)cc1	none
COc1cccc(/C=N/NC(=O)c2c(C)nc3ccc(Br)cn23)c1	DAX1 inh-1 6.4
CN(C)Cc1csc(NC(=O)Nc2ccccc2Oc2ccccc2)n1	SMARCA2 activ 7.9 (no result: DAX1 inh-1)
O=C(O)c1ccc(/C=N/Nc2nc3ccccc3[nH]2)cc1	DAX1 inh-1 8.9
Cc1ccc(/C=N/Nc2nc(C(C)(C)C)cs2)o1	none
COc1ccc(N2CCN(C(=O)CSc3nnc(-c4cccnc4)n3-c3ccc(F)cc3)CC2)cc1	SMARCA2 activ 7.9
CCOc1ccccc1N(CC(=O)Nc1ccccc1F)S(=O)(=O)c1ccccc1	hgDAF-12 ag 10
CCC(C)c1ccc(OCC(=O)Nc2cccc(C(=O)Nc3ccc(C(=O)O)cc3)c2)cc1 (stereo not given)	DAX1 inh-2 4.0
Cc1ccc(C(C)C)c(OCC(O)CN2CC(C)OC(C)C2)c1 (stereo not given)	none
CN(C)c1nc(NNC(=O)c2ccccc2)nc(N(C)C)n1	none
COc1ccc(-c2cc3c(=O)n(CC(=O)NCc4cccnc4)ncn3n2)cc1	hgDAF-12 ag 11, hcDAF-12 act 6.1, DAX1 inh-2 3.8
O=C(Nc1nccs1)c1ccc(CSc2ccccc2)o1	DAX1 inh-2 6.2
C(=N\Nc1nc2ccccc2[nH]1)/c1ccc2c(c1)OCO2	DAX1 inh-1 8.0
COc1cc(C2N=C(c3ccccc3)NO2)cc(Br)c1O (stereo not given)	none
CCn1c(=O)c(C(=O)NCc2ccc(F)cc2)c(O)c2ccccc21	DAX1 inh-1 4.7
COc1ccccc1N1C[C@@H]2C[C@@H](c3ccco3)N3CCC[C@@]23C1=O	DAX1 inh-1 4.9
C=CCn1c(=O)c(C(=O)Nc2ccc(C)cc2)c(O)c2ccccc21	ssDAF12 agonist 1.0
COC(=O)c1ccc(NC(=O)Nc2cccc(F)c2)cc1	hgDAF-12 ag 11
Cc1ccc(C(=O)Nc2nc(=O)n(C)s2)cc1	DAX1 inh-1 5.6
N/C(=N\OC(=O)c1ccc([N+](=O)[O-])cc1Cl)c1ccccn1	hcDAF-12 act 6.1, ssDAF12 agonist 1.1
O=C(NNC(=O)c1cc2cc(Br)ccc2oc1=O)c1ccc(O)cc1	ssDAF12 agonist 2.5
S=c1[nH]nc(-c2cc3c(s2)-c2ccccc2CC3)o1	none
O=C(COc1ccccc1Cl)NC(=O)NC1CCCC1	none
O=C(NCCCN1CCCC1=O)C(=O)NCC1OCCN1S(=O)(=O)c1ccc(Cl)cc1 (stereo not given)	none
CCc1ccc(Nc2ncccc2C#N)cc1	none
Clc1ccc(-n2nnnc2-c2cnc3ccc(Cl)cc3c2-c2ccccc2)cc1	DAX1 inh-1 6.2
COc1ccc(CC(=O)Nc2sc3c(c2C(N)=O)CCCC3)cc1	none
COc1cccc(-n2c(C)nnc2SCC(=O)Nc2ccccc2N2CCOCC2)c1	SMARCA2 activ 7.9
N#Cc1ccccc1NC(=O)COC(=O)CCc1ccc(S(=O)(=O)N2CCCCC2)cc1	none
CC(=O)O[C@@H]1C=C[C@@H](C#Cc2ccc(C(C)(C)C)cc2)O[C@@H]1COC(=O)Nc1ccccc1	none (no result: DAX1 inh-1)
Cc1nn(-c2ccccc2)c2sc(C(=O)NCC3CCCO3)cc12 (stereo not given)	none (no result: DAX1 inh-1)
COC(=O)C1C/C(=N\NS(=O)(=O)c2ccc(C)cc2)c2ccccc2C1 (stereo not given)	none
CC(C)(C)c1ccc(/C=N/NC(=O)C2CCCC2)cc1	none
Cc1ccc(Nc2ncccc2C(=O)NCc2cccs2)c(C)c1	none
c1ccc(Cc2nnc3n2CCCCC3)cc1	none
CC1CCN(C(=S)NC(=O)c2ccc(C(C)(C)C)cc2)CC1	none
FC(F)(F)c1nnc(N2CCN(c3ccc(Cl)cc3)CC2)s1	DAX1 inh-1 5.2
O=C(CCc1nnc(CCCCc2ccccc2)o1)NC1CCCC1	none
Cn1c(N)c(C(=O)COC(=O)COc2ccccc2Cl)c(=O)n(C)c1=O	none
CCCCCCCCNS(=O)(=O)CCNCc1ccccc1OC	none
O=C(O)CC(NS(=O)(=O)c1c(F)cc(F)cc1Br)c1ccccc1Cl (stereo not given)	none
CCCNC(=O)c1n[nH]c(=O)c2ccccc12	none
O=C(NC(=S)Nc1ccccc1N1CCOCC1)c1ccc(-c2cc(Cl)ccc2Cl)o1	none
O=C(/C=C/Nc1ccc(Nc2ccccc2)cc1)c1cccs1	none
CSc1nc(N)nc(C2CC2)n1	DAX1 inh-1 4.8
OCCCNCc1ccc(N(c2ccccc2)c2ccccc2)cc1	DAX1 inh-1 5.9
CCCCNCCCOc1cc(Cl)ccc1Cl	none
CC(C)(C)c1ccc(NC(=O)C2=CC=CN3CCS(=O)(=O)N=C23)cc1	DAX1 inh-2 3.9
COc1ccc(C(=O)/C=C/c2ccc(OC)cc2OC)c(O)c1	none
O=C(O)c1cccc(-c2csc(C(O)c3ccc(F)cc3)n2)c1 (stereo not given)	DAX1 inh-2 4.2 (no result: DAX1 inh-1)
Cn1nnnc1SCC(=O)NCc1ccc2c(c1)OCO2	none
Nc1ncnc(Sc2ccccc2)c1[N+](=O)[O-]	none
COc1ccc(NC(=O)CSc2nnc(Cn3cnc([N+](=O)[O-])n3)n2C)cc1	SMARCA2 activ 11
CCOc1ccc2c(c1)ncn2Cc1ccccc1	DAX1 inh-1 4.7
Nc1c(C(=O)N2CCCCC2)sc2nc3c(cc12)CCCC3	hgDAF-12 ag 12
CC1(C)Cc2c(cnn2-c2ccc(F)cc2)C(NC(=O)C(C)(C)O)C1 (stereo not given)	none
CCn1nccc1NC(=O)c1csc([C@@H]2O[C@H](CO)[C@H](O)[C@H](O)[C@H]2O)n1	none (no result: DAX1 inh-1)
